Test results as given in PubChem BioAssay.

experiment: probe aLefty2 binding to arrayed compounds – biochemical, biotinylated probe, 635/667 nm fluorescence, primary screen (AID 1094); details: small-molecule microarray, higher = more signal;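 also: score merges spot fluorescence near 667 nm with spot signal-to-noise ratio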

Compound	composite z-score
CCN1C(=O)[C@H]2[C@H]3[C@H](O)[C@H](O)CC(=NO[C@@H](C)c4cc(-c5c(C)cc(C)cc5C)no4)[C@@H]3CC[C@H]2C1=O	-0.0283
O=C(NN=C1C[C@@H](O)[C@@H](O)[C@@H]2[C@@H]3C(=O)N(c4ccc(F)cc4F)C(=O)[C@@H]3CC[C@H]12)OCc1ccccc1	-0.0309
CC#CCOCCC=C1c2ccccc2[C@@H](OC)[C@@H]1C	-0.0266
CC(CCC(=O)OC[C@H]1O[C@H](C#Cc2ccccc2)C=C[C@@H]1Oc1ccc(C)cc1)=NO[C@H](C)c1cn([C@@H]2COC[C@H]2O)nn1	-0.128
COC(=O)[C@@H]1CC[C@H](C)[C@@H](c2ccc(C)cc2)N1C(=O)c1ccc(C=NOC[C@H]2O[C@H](c3ccccc3)C=C[C@@H]2Oc2ccc(OC)cc2)cc1	-0.0977
CC(=O)OC[C@H]1O[C@@H](ON=C2[C@H]3CCn4c(=O)n(-c5ccccc5)c(=O)n4[C@H]3[C@H](O)[C@@H]3O[C@H]23)[C@H](OC(C)=O)[C@@H](OC(C)=O)[C@@H]1OC(C)=O	-0.0409
